Experimental findings from PubChem BioAssay (NCI) are described below.

Compounds without any hit were thinned out: in the full panel of roughly 83,000, 20% have a hit.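 Single-concentration screen, 48 h exposure, 96-well plates. Endpoint: percent growth. Below 10 = active.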 Active and inactive are the calls of the source.

For the assay, the system named is MDA-MB-468 breast. Nature of the assay: NCI-60 one-dose screen, 48 h (100 = growth as untreated, 0 = no growth, -100 = all killed). To be noted: 10 µM unless noted.
Regarding `CN1CCN(c2ccc3nc(-c4ccc5nc(-c6ccc(C(F)(F)F)cc6)[nH]c5c4)[nH]c3c2)CC1`, the growth was 50.6% (inactive).

On to `O=c1cc(-c2cccnc2)oc2c1ccc1ccccc12`, for which the growth was 65% (inactive).

For the compound `O=C(NCc1cn(Cc2cccc(Oc3ccccc3)c2)nn1)c1cccnc1Nc1ccccc1`, the growth is 18.1% (inactive).

For the compound `O=C(O)c1cn(C2CC2)c2cc(N3CCN(Cc4nnc(Nc5ccccc5)o4)CC3)c(F)cc2c1=O`, the growth is 114% (inactive).

Take `COC(=O)[C@]1(CCSC)N[C@H](c2cn(-c3ccccc3)nc2C)[C@@H]2C(=O)N(c3ccc(C)cc3)C(=O)[C@@H]21`: the growth was 127% (inactive).

Consider `C#CCC1(c2ccc(F)c(F)c2)NS(=O)(=O)c2ccccc21` (stereo unspecified), for which the growth was 95.2% (inactive).

Take `COc1ccc(NC2=C(Br)C(=O)C(C)=C(C)C2=O)cc1OC`: the growth was -66.6% (active).

With `CN(C)c1ccc(-c2c(C#N)c(N)n3nc(N)c(C#N)c3c2C#N)cc1`, the growth was 81.3% (inactive).

With `COc1ccc(C(=O)c2cc(OC)c(OC)c(OC)c2)cc1/C=C/C(=O)c1ccc(F)cc1`, the growth is 90.4% (inactive).

For `Nc1nc(CSc2n[nH]c(N)n2)nc(Nc2ccccc2)n1`, the growth was 108% (inactive).

As for `Cc1ccc(/C=C/c2c(C(=O)/C=C/c3ccc(C(F)(F)F)cc3)c(C)nc3ccccc23)cc1`, the growth is -57.4% (active).

Take `CCc1c(C(=O)Nc2ccc3ccccc3c2)[nH]c(C)c1C(C)=O`: the growth is 83.7% (inactive).

With `CCCCCCCCCCCC[n+]1ccccc1`, the growth is -23.6% (active).

Turning to `O=c1cc(C(F)(F)F)c2cc(-c3cc4ccccc4c(=O)o3)c(O)cc2o1`, the growth was 61.4% (inactive).

On to `COc1ccc(-c2nc(Nc3cc(C)[nH]n3)c3ccccc3n2)cc1`, for which the growth was 47.3% (inactive).

Take `COC(=O)[C@]12CC[C@@H](C)[C@H](C)[C@@H]1C1=CC[C@@H]3[C@@]4(C)C(C=O)=C[C@@](C)(CO)[C@@H]4[C@H](O)C[C@@]3(C)[C@]1(C)CC2`: the growth is -12% (active).

`COc1ccc(/C=C2\CCCC3=C2NC(N)=NC3c2ccc(OC)c(OC)c2)cc1OC` (stereo unspecified): the growth is -16.3% (active).

`C=CC(=O)NCc1ccc(Nc2nccc(-c3ccc(N4CCCC4)c(C#N)c3)n2)cc1`: the growth was 15.7% (inactive).

Regarding `CC(C)[C@H]1COC(=O)N1[C@@H]1C(=O)N([C@@H](CCC(=O)N2CCN(C3CCCC3)CC2)C(=O)N[C@@H]2CCCc3ccccc32)[C@@H]1/C=C/c1cccc(Br)c1`, the growth was -21.6% (active).

Take `Cc1ccc(Cc2cnc(NC(=O)c3cc(Br)cs3)s2)cc1`: the growth was 30% (inactive).

Regarding `COC(=O)/C=C1\SC(=Nc2ccc(C(F)(F)F)cc2)N(CCc2c[nH]c3ccccc23)C1=O`, the growth was -66.3% (active).

For the compound `CSCC[C@@H]1C(=O)N(C)[C@H](C(C)(C)C)N1C(=O)c1ccccc1`, the growth is 105% (inactive).

For `O=C(Cc1nc2cc(Cl)c(Cl)cc2nc1CC(=O)c1cccnc1)c1cccnc1`, the growth was 33.8% (inactive).

Consider `COc1ccc2nc3cc(Cl)ccc3c(NCCCNC(C)=O)c2c1`, for which the growth is 39.5% (inactive).

Turning to `CC(=O)/C(N=Nc1ccc(S(=O)(=O)c2ccc(N=N/C(C(C)=O)=C(/C)O)cc2)cc1)=C(\C)O`, the growth was 108% (inactive).

With `COc1ccc(C(=O)CSc2nccc(Nc3ccc(C(=O)O)cc3)n2)cc1`, the growth was 104% (inactive).

As for `O=C(NCc1ccc2c(c1)OCO2)NCC1CCCC(CNC(=O)NCc2ccc3c(c2)OCO3)C1` (stereo unspecified), the growth was 104% (inactive).

In the case of `COc1ccc(-c2nn(-c3cccc(NC(=O)c4ccc(Cl)c(Cl)c4)c3)cc2-c2ccncc2)cc1Cl`, the growth is 73.3% (inactive).

In the case of `Cc1nc2nc(N)nc(N)c2nc1C`, the growth was 97.6% (inactive).

For `Oc1ccc(/C=N/N=C2c3ccccc3-c3ccccc32)c(O)c1`, the growth is -1.47% (active).

Turning to `CCCCC[C@H]1CC=C2C(=O)C(Cl)=C[C@@H]2CC=CCCCC(=O)O[C@@H](CCCCC)CC=C2C(=O)C(Cl)=C[C@@H]2CC=CCCCC(=O)O[C@@H](CCCCC)CC=C2C(=O)C(Cl)=C[C@@H]2CC=CCCCC(=O)O1`, the growth was 50.2% [8 µM] (inactive).

Take `CCN1CCN(Cc2ccc(-c3cc4c(N[C@H](C)c5ccccc5)ncnc4[nH]3)cc2)CC1`: the growth is -38.9% (active).

On to `Clc1ccc(Cc2ccncc2)cc1`, for which the growth is 99.2% (inactive).

In the case of `Cc1cccc(Cc2cnc(NC(=O)/C=C/c3ccco3)s2)c1`, the growth is 31.2% (inactive).

For `COc1ccc2nc3nc4ccc[nH]c4cc3c2c1`, the growth is -36.6% (active).

Take `O=C(Nc1cccc(-n2ccc3c(NC(=O)c4ccccc4)nccc32)c1)c1cccc(C(F)(F)F)c1`: the growth was -2% (active).
